The source made the active and inactive calls. A call without a number means that no potency is given here. Calls follow the shape of the dose curve; as a rule, active = well fitted cell-killing curve with a large enough effect; inconclusive = small, poorly fitted or top-dose-only effect; inactive = flat fitted curve, though single readings scatter.

This experiment can be described thus: Cell Viability - LYMP1-002 - Assay at 24 hr (AID 993). The following applies: LYMP1-002 lymphoblastoid cells viability; series mostly up to 92.2 µM. From the text:
NIH Chemical Genomics Center [NCGC]
NIH Molecular Libraries Screening Centers Network [MLSCN]
National Institutes of Environmental Health Sciences [NIEHS]
National Toxicology Program [NTP]
We have developed a 1536-well cell-based assay for quantitative high throughput screening (qHTS) against a number of cell lines to determine in vitro cytotoxicity of small molecules. This particular assay uses a human lymphoblastoid cell line (LYMP1-002) purchased from Coriell Institute for Medical Research.
NCGC Assay Protocol Summary:
The CellTiter-Glo luminescent cell viability assay (Promega) is a homogeneous method to measure the number of viable cells in culture. The end point readout of this assay is based on quantitation of intracellular ATP, an indicator of metabolic activity, using the luciferase reaction. Luciferase catalyzes the oxidation of beetle Luciferin to oxyluciferin and light in the presence of ATP. The luminescent signal is proportional to amount of ATP present.
Using the CellTiter-Glo luminescent cell viability assay, the amount of cellular ATP was measured in the lymphoblastoid cell line with complete culture medium following compound treatment for 24 hours. The assay was performed in opaque white Kalypsys 1536-well plates. In the screen, tetraoctylammonium bromide was used as positive control. Library compounds were measured for their ability to cause acute toxicity in the cell line, as reflected by a decrease in intracellular ATP levels, in a concentration-dependent manner. […] AC50 values were determined from concentration-response data modeled with the standard Hill equation.
qHTS protocol for CellTiter Glo lymphoblastoid cellular assay
[Step] [Parameter] [Value] [Description]
1. Reagent; 5 uL; 2500 lymphoblastoid cells/well
2. Time; 5 hr; 37 C incubation
4. Controls; 23 nL; Tetraoctylammonium bromide 6.4pM to 92 uM
5. Time; 24 hr; 37 C incubation
6. Reagent; 5 uL; CellTiter Glo reagent
7. Time; 30 min; Room Temperature
8. Detection; Luminescence; Viewlux plate reader
Keywords: cell viability, cytotoxicity, lymphoblastoid cell line, luminescence, NTPHTS, NTPHTS_NCGC, NIEHS, DSSTox, MLSMR, MLSCN, NIH Roadmap, qHTS, NCGC
As for `C1OCOCO1`, the Potency result was “inactive”. As for `CCCCCCCCCCCCCC(=O)O`, the Potency result was “inactive”. Turning to `Cc1c(N=C=O)cccc1N=C=O`, the Potency result was “inactive”.

In the case of `COC(=O)c1ccc(C)cc1`, the Potency entry was “inactive”.

For the compound `O=C1CCc2ccccc2O1`, the Potency entry is “inactive”. On to `C=CC(=C)CCC=C(C)C`, for which the Potency result was “inactive”. Take `Nc1ccc(S(=O)(=O)O)cc1`: the Potency entry was “inactive”. In the case of `c1ccc2c(c1)[nH]c1ccccc12` it was “inactive”. In the case of `CCCCCCCCCCCCCCC1CO1` (stereo not given) it was “inactive”. In the case of `Cc1ccccc1C`, the Potency result is “inactive”. For the compound `CCCCOCCO`, the Potency entry is “inactive”. As for `O=C(O)CC(C(=O)O)C(CC(=O)O)C(=O)O` (stereo not given), the Potency entry is “inactive”. Next, `CC1=CC(C)(C)Nc2ccccc21`: “inactive”; `COC(=O)c1ccc(C=O)cc1`: “inactive”. Regarding `CCO`, the Potency entry is “inactive”.

In the case of `C=CCc1ccc(OC)c(OC)c1`, the Potency entry is “inactive”. In the case of `CCCN(CCC)C(=O)SCC` it was “inactive”; in that of `O=C(O)c1ccccc1`, “inactive”; in that of `CC(=O)OC/C=C(\C)CCC=C(C)C`, “inactive”. For `CC1(C)CC(N=C=O)CC(C)(CN=C=O)C1` (stereo not given), the Potency result is “inactive”. In the case of `CN(C)CCCCCCN(C)C` it was “inactive”; in that of `CC1=C2[C@H](/C=C(\C)C(=O)O)CC[C@@H](C)[C@H]2CC1`, “inactive”; in that of `C=C(C)C1CC=C(C)C(O)C1` (stereo not given), “inactive”. Take `c1ccc2c(c1)c1cccc3ccc4cccc2c4c31`: the Potency result is “inactive”. In the case of `ClCCCl` it was “inactive”.

For the compound `C=Cc1ccccc1Cl`, the Potency result was “inactive”. `CCC(O)OC(O)CC` (stereo not given): the Potency entry is “inactive”. In the case of `O=C(/C=C/c1ccc(O)c(O)c1)O[C@@H](C(=O)O)[C@@H](OC(=O)/C=C/c1ccc(O)c(O)c1)C(=O)O`, the Potency result was “inactive”. With `OCCNCCO`, the Potency result was “inactive”. Next, `COC(=O)CCCCC(=O)OC`: “inactive”; `CCC(C)c1ccccc1O` (stereo not given): “inactive”. Turning to `O=S(=O)(O)c1ccccc1`, the Potency entry is “inactive”. With `c1ccc2scnc2c1`, the Potency result is “inactive”.

In the case of `O=C(O)c1ccccc1C(c1ccc(O)cc1)c1ccc(O)cc1`, the Potency result is “inactive”. In the case of `COc1c2ccoc2cc2oc(=O)ccc12` it was “inactive”; in that of `COc1ccc(/C=C/c2cc(OC)cc(=O)o2)cc1`, “inactive”.

In the case of `CCCCCCCCCCCC(=O)O`, the Potency result was “inactive”. With `CCO[Si](CCCN)(OCC)OCC`, the Potency result is “inactive”. Next, `c1ccccc1`: “inactive”; `Clc1cc(Cl)c(Cl)c(Cl)c1Cl`: “inactive”.
